This note sets out measurements from the supplement of paper PMC12339681.

Counter-ions that a name gives are not always drawn.

This assay concerns PBMC-derived induced microglia-like cells (piMGLC). The assay is described as follows: synaptosome phagocytic index relative to DMSO control (fraction of DMSO); higher = more phagocytosis. Particulars: concentration: 10 uM (2 uM for compounds listed in Table S2); pretreatment time: 24 h; assay time: 3 h.
Take `COc1nccc(-c2c(-c3ccc(F)cc3)ncn2C2CCC(O)CC2)n1` (stereo not drawn): the synaptosome phagocytic index was 0.995. Then `COC(=O)/C=C/C(=O)OC` [Dimethyl_fumarate], with 0.706.

Take `CN(C)CCOC(C)(c1ccccc1)c1ccccn1` (stereo not drawn) [Doxylamine_(succinate)]: the synaptosome phagocytic index was 0.833. Then `O=C1CCc2ccc(OCCCCN3CCN(c4cccc(Cl)c4Cl)CC3)cc2N1` [Aripiprazole], with 0.885; and `NC(=O)c1cnccn1` [Pyrazinamide], with 1.21; and `CCN(CC)CC#CCOC(=O)C(O)(c1ccccc1)C1CCCCC1` (stereo not drawn) [Oxybutynin], with 0.889.

Consider `CN(C)CCOc1ccc(-c2nc(-c3ccncc3)c(-c3ccc4c(c3)CC/C4=N\O)[nH]2)cc1`, for which the synaptosome phagocytic index came to 0.684. In the case of `CNCCCC1c2ccccc2C=Cc2ccccc21` [Protriptyline_(hydrochloride)] it was 0.93.
